# PI4K2A block: blocks human PI4K2A kinase activity; activity change, negative = inhibition, % at 76.9 µM; AID 1346378; 0.13% of 420,000 active; purified PI4K2A, ADP-Glo luminescence, 1 h; stronger effect = lower value; in the data active means activity change below about -50%; inconclusive means mostly about -30% to -49%
# Target sequence (Q9BTU6 whole entry, looked up): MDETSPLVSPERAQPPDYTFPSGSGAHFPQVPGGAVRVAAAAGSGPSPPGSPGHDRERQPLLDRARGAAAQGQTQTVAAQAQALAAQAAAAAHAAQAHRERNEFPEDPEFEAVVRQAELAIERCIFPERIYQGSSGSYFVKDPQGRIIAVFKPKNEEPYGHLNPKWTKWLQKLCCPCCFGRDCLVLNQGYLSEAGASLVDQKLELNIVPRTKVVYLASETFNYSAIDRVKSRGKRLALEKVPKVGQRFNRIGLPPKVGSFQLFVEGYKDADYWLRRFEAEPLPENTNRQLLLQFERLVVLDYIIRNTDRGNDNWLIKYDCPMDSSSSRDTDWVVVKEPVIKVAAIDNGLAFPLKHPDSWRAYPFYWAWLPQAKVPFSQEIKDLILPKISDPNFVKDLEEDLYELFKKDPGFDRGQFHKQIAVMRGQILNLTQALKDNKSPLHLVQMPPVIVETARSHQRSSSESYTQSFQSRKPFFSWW
#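 Compounds are screened against recombinant PI4K2A using PI as substrate and ATP, the latter dispensed at 300 microM. Reactions run one hour at ambient temperature before ADP-Glo detection; full inhibition defined by wells lacking enzyme.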
# DRD3 antagonist: antagonists of human D3 dopamine receptor | P35462 | D3R cells, DiscoveRx beta-arrestin luminescence, antagonist mode; stronger effect = lower value | max response, negative = inhibition, % | 2.5% of 360,000 active; in the data active means max response below about -50%; inconclusive means no clear call, values can overlap the other calls
#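 Cells expressing the human receptor were seeded at 1500 cells/well, incubated overnight at 37 degrees C in 5% CO2, then exposed to library compounds with dopamine controls for 90 minutes at 37 degrees C before luminescent detection.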
# DRD3 agonist: D3 dopamine receptor (human) agonism. 0.58% of 410,000 active. max activation, %. AID 652048. D3R DiscoveRx beta-arrestin cells, luminescence, 90 min; in the data active means max activation above about 30%
#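 Agonist mode: compounds and dopamine controls were applied to plated cells for 90 min at 37 degrees C after an overnight attachment at 1500 cells/well. Luminescent read-out followed 30 - 60 minutes at room temperature with DiscoveRx detection reagent.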
# LDHA block: LDHA (human) enzyme inhibition. purified LDHA, NADH/diaphorase-resazurin fluorescence; stronger effect = lower value. activity change, % (values are at about 110 or 230 µM). 0.15% of 480,000 active. AID 1347041; in the data active means activity change below about -30%; inconclusive means mostly about -25% to -30%
#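 Human LDH5 at 2 nM final in Tris HCl pH 7.4 with 0.06 mM NADH and 0.2 mM pyruvate, reacted 5 minutes at room temperature. Remaining NADH coupled via diaphorase/resazurin; resorufin fluorescence read at 0 and 20 minutes, normalized to enzyme-free and DMSO wells.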
# PI5P4Ka inh: inhibitors of human PI5P4K alpha; PI5P4Kalpha enzyme, ADP-Glo luminescence, 60 min; stronger effect = lower value; max response, %; 1.2% of 330,000 active; AID 652105; active means max response of -50% or lower; inconclusive means between -30% and -50%; inactive means -30% or higher; further: value at the top dose of about 77 µM
#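 Luminescence from ADP-Glo served as readout of PI5P4Kalpha activity in a qHTS format. Reaction: enzyme, substrate, compound, ATP at 5 microM final, 60 min at RT.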
# Hits are given with their value; - = inactive; ? = inconclusive; . = no result shown. The list is not random: actives were taken first. Their share in the collection is about 3.3%.
SMILES,PI4K2A block,DRD3 antagonist,DRD3 agonist,LDHA block,PI5P4Ka inh
CN(C)c1nc(N)nc(CSc2ccccc2F)n1,.,.,.,-,.
O=C(c1cccc2ncccc12)N1CCN(CCc2ccccc2)CC1,.,.,.,-,.
COCCn1cnnc1SCc1ccccc1F,.,.,.,-,.
CCN1C(=O)NC2=C(C(=O)c3ccccc32)C1c1ccccc1F (stereo not given),-,-61.6,-,-,-
Cc1ccsc1S(=O)(=O)n1c(CN2CCOCC2)nc2ccccc21,-,.,.,.,.
O=S1(=O)CC(O)C(O)CS1 (stereo not given),-,-,-,-,-69.2
c1ccc(CC2=NCCN2)cc1,-,-,-,-,-
CCc1nnc(N/N=C/c2ccccc2Cl)n1N,-,-63.2,-,-,.
O=C(NCCc1cccc(Cl)c1)c1ccc(OC2CCN(Cc3ccccn3)CC2)cc1,-,-58.7,-,-,-
CC(C)n1c(NCc2nc3ccccc3n2C)nc2ccccc21,-,-93.3,-,-,-
CCOC(=O)C1CCN(C/C=C/c2ccccc2OC)CC1,-,-68,-,-,.
COc1ccc(-c2cc(C(=O)O)c3c(C)cc(C)cc3n2)cc1,.,.,.,-,.
Cc1c(-c2csc(N)n2)cnn1C,-,-,42.0,-,-
CCN(CC)C(=O)C1CCCN(Cc2sccc2C)C1 (stereo not given),-,-63,-,-,.
COc1cc(NC(=O)C(C)n2nc(-c3ccccc3)c3c(c2=O)CCCC3)cc(OC)c1 (stereo not given),.,.,.,-32,.
O=S(=O)(/C(=C\c1ccc(C(F)(F)F)cc1)c1nc2ccccc2[nH]1)c1ccccc1,-,-93,-,-,-
CCOc1ccc(NC(=O)CNC(=O)c2ccc(OC)cc2)cc1,-,-,-,-,-
COC(=O)c1ccc(Oc2cc(C)nc(SC)n2)cc1,-,-,-,-,-
CCn1cnc2c1c(=O)n(CC(=O)N(Cc1ccc(F)cc1)C1CC1)c(=O)n2Cc1ccccc1,.,.,.,-,.
Oc1c(C(Nc2nccs2)c2ccc(C(F)(F)F)cc2)ccc2cccnc12 (stereo not given),-,-,38.7,-,-
CC1Nc2ncnc(N3CCN(c4ccccc4)CC3)c2N(Cc2ccccc2)C1=O (stereo not given),-,-110.3,-,-,-
CCCCSc1nnc2c(n1)OC(C)N(C(C)=O)c1ccccc1-2 (stereo not given),-,.,-,-,.
Cc1ccc(C)c(NCC(=O)Nc2cc(Cl)ccc2-n2cncn2)c1,.,.,.,-,.
CNC(=O)CN(C)C(=O)CNC(=O)NC1CCCCC1,.,.,.,-,.
CCCCC(=O)Nc1ccc(O)c(-c2nc3cc(C)cc(C)c3o2)c1,.,.,.,-,.
SMILES,PI4K2A block,DRD3 antagonist,DRD3 agonist,LDHA block,PI5P4Ka inh
Cc1ccc(-c2[nH]c3cc(C(=O)NCCCn4ccnc4)ccc3c(=O)c2O)cc1,-,-63.9,-,-,-
CCSc1nc(N2CCOCC2)c2c(c1C#N)CC(C)(C)N(C)C2,-,-,-,-,-
COc1ccc(CNc2nc3ccccc3n2C(C)C)cc1,-,-,-,-,-
O=C(COC(=O)c1cccc(-n2cnnn2)c1)c1ccc(F)cc1,-,-,-,-,-
O=C1NC2(CCCC2)C(=O)N1Cc1ncc(-c2ccc(F)cc2)o1,.,.,.,-,.
N#Cc1ccccc1OCCCN1CCC(C(O)(c2ccccc2)c2ccccc2)CC1,-,-96,-,-,-
COc1ccc(/C=C2/SC(=S)NC2=O)cc1OCc1ccccc1,-,-,-,-,-75
Cc1ccc2nc(-c3ccc(NC(=O)COc4ccc(Cl)c(C)c4)cc3)sc2c1,-,.,61,-,.
CCCCNc1c(-c2ccc(OC)c(SC(C)CC)c2)nc2cnccn12 (stereo not given),-,-,53.0,-,-
CCCCCCSc1ccc(-c2nc3cnccn3c2NCCCC)cc1,-,-,63.5,-,-
COc1ccc(C(=O)/C(=C\c2ccco2)N2C=CC=CC2=C(C#N)C#N)cc1,-,-65,-,-,-
COC(=O)c1cccc(NC(=O)/C=C/c2ccc([N+](=O)[O-])cc2)c1,-,-,-,-,-
COc1ccccc1N1CCN(C2CCCN(S(=O)(=O)c3ccc(C)cc3)C2)CC1 (stereo not given),-,-80.1,-,-,-
CC(NC(=O)Nc1ccc(O)cc1)(C(F)(F)F)C(F)(F)F,-51.4,-,-,-,-
Cc1csc(NC(=O)Cn2ccc(=O)n(C)c2=O)n1,.,.,.,-,.
O=C(CSc1nc2ccccc2n1CCc1ccccc1)c1ccc(O)c(O)c1,-,-,-,-,-89
CCc1ccc(C2C(C(C)=O)C(=O)CC(C)(O)C2C(C)=O)cc1 (stereo not given),.,.,.,-,.
O=C1NC(=O)/C(=C\c2ccc(Oc3cnccn3)cc2)S1,-,-,-,-,-
COc1cccc(OC2(C)CCN(Cc3cccn3-c3nccs3)C2)c1 (stereo not given),-,-,-,-,-
CC(NC(=S)NC(=O)c1ccccc1Br)c1ccccc1 (stereo not given),-,-,-,-,-56.4
CC(=O)Oc1ccc(OC(C)=O)c2ccccc12,.,.,.,-,.
COc1c(Br)cc(C(N)=O)cc1OCc1ccccc1,-,-,-,-,-
CS(=O)(=O)NCC1CCCN(c2nc3ccccc3o2)C1 (stereo not given),.,.,.,-,.
Cc1ccnc(NC(=O)c2sc3ccccc3c2Cl)c1,-,?,-,-,-
CC1=CC(=O)C=C(C)C1=NOS(=O)(=O)c1ccccc1,-,-56.1,-,-,-
SMILES,PI4K2A block,DRD3 antagonist,DRD3 agonist,LDHA block,PI5P4Ka inh
Cc1ccc(-c2csc(NC(=O)c3ccc(C)o3)n2)cc1,-,?,-,-,-
O=[N+]([O-])c1cc2oc3c(c2c(C=NCc2ccccc2)c1O)CCCC3,-,-85,-,-,-50
CN1OC[C@@H]2CN(Cc3cc(Cl)cc(Cl)c3)[C@H](c3cccc(-c4ccc(C#N)cc4)c3)C[C@@H]21,-,-,-,-30.8,-
O=C(NCc1ccccc1)c1ccc(-c2ccccc2C(F)(F)F)o1,-,-56,-,-,-
Cc1nccn1Cc1cccc2ccccc12,-,-,-,-,-
O=C(NNc1cc(Br)c(O)c(Br)c1)c1ccccc1,-,?,-,-,-91
COc1cc([N+](=O)[O-])cc(/C=N/NC(=O)C(C)Nc2cccc(C)c2)c1O (stereo not given),-,-55,-,-,-
CCOC(=O)N1CCN(C(=O)COc2ccc3c(c2)C(=O)CC(C)(C)O3)CC1,-,-,-,-,-
Cc1ccc(NC(=S)Nc2ccc(S(=O)(=O)Nc3ccccc3)cc2)cc1,.,.,.,-,.

# Screening data: PubChem, National Center for Advancing Translational Sciences (NCATS)
